Results reported in PubChem BioAssay (EPA / NIEHS).
Several values for one entry are separate records, joined by “and”; a condition that tells them apart may be missing. Equal entries are not always repeated. Activity calls are given as the source filed them. The calls were made as follows: active = hit-call score of the fitted dose curve at least 0.9, where 1 is the maximum; inactive = score below 0.9.

Test: CCTE_Shafer_MEA_dev_correlation_coefficient_mean: CCTE's Neural Network Formation Assay for Mean Correlation Coefficient, Shafer Lab (AID 2284093);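 as to AC50: well mean pairwise spike train correlation integrated as AUC over recording days 5 to 12; potency fitted for loss of correlation relative to DMSO vehicle wells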
Details: not given
Outline: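 Read-out: well-mean correlation coefficient of spike trains between electrode pairs, collapsed over four recording days as trapezoidal area-under-the-curve. Developing rat cortical neuron networks grown on MEAs received test chemical continuously from plating.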

SMILES	outcome	AC50
c1ccc2c(c1)ccc1ccccc12	inactive	
CC#C[C@]1(O)CC[C@H]2[C@@H]3CCC4=CC(=O)CCC4=C3[C@@H](c3ccc(N(C)C)cc3)C[C@@]21C		6.26 µM (active) and 22.2 µM (active)
OCCC(F)(F)C(F)(F)C(F)(F)C(F)(F)C(F)(F)C(F)(F)F	inactive	
CC1=C(/C=C/C(C)=C/C=C/C(C)=C/C(=O)O)C(C)(C)CCC1		23.4 µM (active)
c1ccc2c(c1)Cc1ccccc1-2	inactive	
CN1CCC[C@H]1c1cccnc1	inactive	
OCCC(F)(F)C(F)(F)C(F)(F)C(F)(F)C(F)(F)C(F)(F)C(F)(F)C(F)(F)F		23.4 µM (active)
C=C(C)C(=O)OCCC(F)(F)C(F)(F)C(F)(F)C(F)(F)C(F)(F)C(F)(F)F	inactive	
CC(O)CO (configuration not stated)	inactive	
c1ccc2cc3c(ccc4ccccc43)cc2c1	inactive	

Test: UKN2_HCS_IMR90_neural_migration: University of Konstanz (UKN) Leist Lab Neural Crest Cell Migration Assay in human induced IMR90 Pluripotent Stem Cells (UKN2) (AID 2284204)
Details: actives raise or lower the signal
Outline: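 Using a 96-well stopper format with PLO/laminin/fibronectin coating, neural crest cells from iPSC migrate in cytokine-supplemented N2-S medium; after 24 h, chemicals are applied for a further 24 h, then cells are imaged after dye staining.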

SMILES	AC50	outcome
CC#C[C@]1(O)CC[C@H]2[C@@H]3CCC4=CC(=O)CCC4=C3[C@@H](c3ccc(N(C)C)cc3)C[C@@]21C	9.67 µM (active) and 5.64 µM (active)	
CC1=C(/C=C/C(C)=C/C=C/C(C)=C/C(=O)O)C(C)(C)CCC1	5.77 µM (active)	
CN1CCC[C@H]1c1cccnc1		inactive

Test: UKN4_HCS_LUHMES_neurite_outgrowth: University of Konstanz (UKN) Leist Lab Neurite Outgrowth Assay in human LUHMES cells (UKN4) (AID 2284206)
Details: actives raise or lower the signal
Outline: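 Human LUHMES cells were differentiated for two days, replated and treated with chemicals for 24 h. Neurite outgrowth was quantified as calcein-stained neurite area by HCS imaging, fitted bidirectionally relative to DMSO.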

SMILES	AC50	outcome
CC#C[C@]1(O)CC[C@H]2[C@@H]3CCC4=CC(=O)CCC4=C3[C@@H](c3ccc(N(C)C)cc3)C[C@@]21C	10 µM (active)	
CC1=C(/C=C/C(C)=C/C=C/C(C)=C/C(=O)O)C(C)(C)CCC1	29.8 µM (active)	
CN1CCC[C@H]1c1cccnc1		inactive

Test: IUF_NPC1b_proliferation_BrdU_72hr: Leibniz Research Institute for Environmental Medicine (IUF) 72-hour Neural Progenitor Cell Bromodeoxyuridine (BrdU) Proliferation Assay (NPC1b) (AID 2284207)
Details: not given
Outline: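 Neural progenitor spheres of human fetal origin are treated for three days; BrdU added for the last 16 h is quantified by luminescence ELISA, with DMSO as baseline and EGF/FGF omission as positive control.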

SMILES	AC50	outcome
CC#C[C@]1(O)CC[C@H]2[C@@H]3CCC4=CC(=O)CCC4=C3[C@@H](c3ccc(N(C)C)cc3)C[C@@]21C	5 µM (active)	
CC1=C(/C=C/C(C)=C/C=C/C(C)=C/C(=O)O)C(C)(C)CCC1	1.67 µM (active)	
CN1CCC[C@H]1c1cccnc1		inactive

Test: IUF_NPC1a_proliferation_area_72hr: Leibniz Research Institute for Environmental Medicine (IUF) 72-hour Neural Progenitor Cell Proliferation Area Assay (NPC1a) (AID 2284208)
Details: not given
Outline: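 Spheres of 0.3 mm are plated singly in growth-factor medium and exposed from day 0. After three days at 37C and 5% CO2, sphere area is measured by phase contrast imaging, with activity referenced to DMSO.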

SMILES	outcome	AC50
CC#C[C@]1(O)CC[C@H]2[C@@H]3CCC4=CC(=O)CCC4=C3[C@@H](c3ccc(N(C)C)cc3)C[C@@]21C	inactive	
CC1=C(/C=C/C(C)=C/C=C/C(C)=C/C(=O)O)C(C)(C)CCC1		4.35 µM (active)
CN1CCC[C@H]1c1cccnc1	inactive	
